Key:
Experiment in all cases: DAPPL (digital affinity profiling via proximity ligation, sequencing); 10 mM Tris-HCl pH 7.5, 50 mM NaCl, 1 mM DTT, 4% glycerol, room temperature, 30 min; GST-TFs on glutathione beads, 16-mer random dsDNA library, 0.1% formaldehyde crosslink after washing; high values mean tight binding
Conditions in all cases: protein: recombinant; tags: N-terminal GST; dsDNA, one strand shown
FLI1 = target: T1, FLI1 (Homo sapiens, UniProt Q01543 1-452)
T1 sequence: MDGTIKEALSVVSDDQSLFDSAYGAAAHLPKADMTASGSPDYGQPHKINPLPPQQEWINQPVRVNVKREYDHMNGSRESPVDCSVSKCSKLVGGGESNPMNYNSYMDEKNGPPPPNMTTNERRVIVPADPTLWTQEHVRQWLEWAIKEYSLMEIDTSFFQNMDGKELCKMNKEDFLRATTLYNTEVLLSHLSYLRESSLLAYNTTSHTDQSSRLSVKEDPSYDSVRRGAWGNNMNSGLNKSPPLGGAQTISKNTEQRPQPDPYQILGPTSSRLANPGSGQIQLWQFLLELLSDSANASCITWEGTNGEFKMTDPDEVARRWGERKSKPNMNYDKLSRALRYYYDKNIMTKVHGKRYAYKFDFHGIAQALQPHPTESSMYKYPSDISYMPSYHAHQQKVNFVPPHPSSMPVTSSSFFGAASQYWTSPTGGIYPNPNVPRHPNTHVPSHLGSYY
In short: (§1)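 Each value of binding signal is a hexamer's read frequency for a factor divided by the same hexamer's frequency in the tag-only sample. Barcoded, bead-captured GST fusions of human transcription factors made in yeast were pooled with that sample and incubated with 200 nmole of a random double-stranded 16-mer DNA library in Tris/NaCl/DTT/glycerol buffer at room temperature for 30 min. Washing, 0.1% formaldehyde crosslinking, proximity ligation, PCR and Illumina NextSeq500 sequencing followed.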

SPI1 = SPI1 (Homo sapiens, UniProt P17947 1-270)
In short: as §1

ELK3 = target: T2, ELK3 (Homo sapiens, UniProt P41970 1-407)
T2 sequence: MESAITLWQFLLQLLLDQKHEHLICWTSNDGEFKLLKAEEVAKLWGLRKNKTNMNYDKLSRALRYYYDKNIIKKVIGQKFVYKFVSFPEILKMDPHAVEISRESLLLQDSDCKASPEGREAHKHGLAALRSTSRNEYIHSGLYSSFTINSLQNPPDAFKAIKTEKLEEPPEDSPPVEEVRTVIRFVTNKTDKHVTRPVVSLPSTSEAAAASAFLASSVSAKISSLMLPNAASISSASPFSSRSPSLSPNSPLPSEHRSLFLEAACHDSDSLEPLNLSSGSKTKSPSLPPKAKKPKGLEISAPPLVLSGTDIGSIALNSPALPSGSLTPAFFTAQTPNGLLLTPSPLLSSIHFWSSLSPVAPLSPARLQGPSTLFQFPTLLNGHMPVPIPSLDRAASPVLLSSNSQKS
In short: as §1

ELF5 = target: T3, ELF5 (Homo sapiens, UniProt Q9UKW6-2 1-255)
T3 sequence: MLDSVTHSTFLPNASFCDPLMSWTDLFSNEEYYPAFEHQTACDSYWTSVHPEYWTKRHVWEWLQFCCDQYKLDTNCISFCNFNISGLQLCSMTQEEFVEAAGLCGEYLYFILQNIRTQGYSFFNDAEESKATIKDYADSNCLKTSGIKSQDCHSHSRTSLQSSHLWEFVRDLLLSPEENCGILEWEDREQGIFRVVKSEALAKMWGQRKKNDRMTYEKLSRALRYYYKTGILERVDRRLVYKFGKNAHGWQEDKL
In short: as §1

CRX = CRX (Homo sapiens, UniProt O43186 1-299)
Sequence of CRX (O43186 whole entry): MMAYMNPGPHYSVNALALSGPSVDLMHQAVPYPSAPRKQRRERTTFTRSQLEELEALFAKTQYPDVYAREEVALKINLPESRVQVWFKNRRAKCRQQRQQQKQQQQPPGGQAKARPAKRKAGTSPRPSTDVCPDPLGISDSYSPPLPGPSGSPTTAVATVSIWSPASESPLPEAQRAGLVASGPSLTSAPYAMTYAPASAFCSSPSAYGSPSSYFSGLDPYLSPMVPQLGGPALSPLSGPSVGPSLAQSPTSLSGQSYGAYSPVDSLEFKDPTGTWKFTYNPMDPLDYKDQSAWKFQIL
In short: as §1

Row | Sequence | binding signal (FLI1) | binding signal (SPI1) | binding signal (ELK3) | binding signal (ELF5) | binding signal (CRX)
1 | TTGTCA | 1.1 fold enrichment (6-mer frequency, TF over GST control) | 1.16 fold enrichment (6-mer frequency, TF over GST control) | 1.13 fold enrichment (6-mer frequency, TF over GST control) | 1.05 fold enrichment (6-mer frequency, TF over GST control) | 
2 | CATGTT | 1.05 fold enrichment (6-mer frequency, TF over GST control) | 1.04 fold enrichment (6-mer frequency, TF over GST control) |  |  | 
3 | TGGCTG | 1.11 fold enrichment (6-mer frequency, TF over GST control) | 1.02 fold enrichment (6-mer frequency, TF over GST control) |  | 1.01 fold enrichment (6-mer frequency, TF over GST control) | 
4 | CCCGTC | 1.12 fold enrichment (6-mer frequency, TF over GST control) | 1.11 fold enrichment (6-mer frequency, TF over GST control) |  | 1.12 fold enrichment (6-mer frequency, TF over GST control) | 
5 | CGCGTA | 1.07 fold enrichment (6-mer frequency, TF over GST control) |  |  |  | 
6 | ACCGGC | 1.07 fold enrichment (6-mer frequency, TF over GST control) | 1.17 fold enrichment (6-mer frequency, TF over GST control) | 1.11 fold enrichment (6-mer frequency, TF over GST control) | 1.11 fold enrichment (6-mer frequency, TF over GST control) | 
7 | CGTTTG | 1.05 fold enrichment (6-mer frequency, TF over GST control) |  | 1 fold enrichment (6-mer frequency, TF over GST control) | 1.1 fold enrichment (6-mer frequency, TF over GST control) | 
8 | GCTAAC | 1.11 fold enrichment (6-mer frequency, TF over GST control) | 1.1 fold enrichment (6-mer frequency, TF over GST control) | 1.18 fold enrichment (6-mer frequency, TF over GST control) |  | 
9 | ACGCGG | 1.04 fold enrichment (6-mer frequency, TF over GST control) | 1.02 fold enrichment (6-mer frequency, TF over GST control) | 1.05 fold enrichment (6-mer frequency, TF over GST control) | 1.07 fold enrichment (6-mer frequency, TF over GST control) | 
10 | CGTCCA | 1.13 fold enrichment (6-mer frequency, TF over GST control) | 1.03 fold enrichment (6-mer frequency, TF over GST control) | 1.13 fold enrichment (6-mer frequency, TF over GST control) |  | 
11 | CGCGTT | 1.1 fold enrichment (6-mer frequency, TF over GST control) |  | 1.06 fold enrichment (6-mer frequency, TF over GST control) | 1.02 fold enrichment (6-mer frequency, TF over GST control) | 
12 | GGTCAC | 1.08 fold enrichment (6-mer frequency, TF over GST control) |  |  |  | 
13 | ACGGTA | 1.02 fold enrichment (6-mer frequency, TF over GST control) |  |  | 1.05 fold enrichment (6-mer frequency, TF over GST control) | 
14 | AGCGCT | 1.1 fold enrichment (6-mer frequency, TF over GST control) |  | 1.14 fold enrichment (6-mer frequency, TF over GST control) | 1 fold enrichment (6-mer frequency, TF over GST control) | 1.01 fold enrichment (6-mer frequency, TF over GST control)
15 | TCACCG | 1.06 fold enrichment (6-mer frequency, TF over GST control) | 1.06 fold enrichment (6-mer frequency, TF over GST control) | 1.13 fold enrichment (6-mer frequency, TF over GST control) | 1.01 fold enrichment (6-mer frequency, TF over GST control) | 
16 | CAGCCT | 1.14 fold enrichment (6-mer frequency, TF over GST control) | 1.03 fold enrichment (6-mer frequency, TF over GST control) |  |  | 1.06 fold enrichment (6-mer frequency, TF over GST control)
17 | CACCGG | 1.11 fold enrichment (6-mer frequency, TF over GST control) | 1.08 fold enrichment (6-mer frequency, TF over GST control) | 1.16 fold enrichment (6-mer frequency, TF over GST control) | 1.03 fold enrichment (6-mer frequency, TF over GST control) | 
18 | TGGGCA | 1.05 fold enrichment (6-mer frequency, TF over GST control) | 1.08 fold enrichment (6-mer frequency, TF over GST control) | 1.19 fold enrichment (6-mer frequency, TF over GST control) |  | 

Row | Sequence | binding signal (FLI1) | binding signal (SPI1) | binding signal (ELK3) | binding signal (ELF5) | binding signal (CRX)
19 | GGTGGT | 1.05 fold enrichment (6-mer frequency, TF over GST control) |  | 1.03 fold enrichment (6-mer frequency, TF over GST control) |  | 
20 | GGCTAC | 1.17 fold enrichment (6-mer frequency, TF over GST control) |  | 1.19 fold enrichment (6-mer frequency, TF over GST control) | 1.16 fold enrichment (6-mer frequency, TF over GST control) | 
21 | CAATGG | 1.14 fold enrichment (6-mer frequency, TF over GST control) | 1.04 fold enrichment (6-mer frequency, TF over GST control) |  |  | 
22 | AACCGC | 1.15 fold enrichment (6-mer frequency, TF over GST control) | 1.04 fold enrichment (6-mer frequency, TF over GST control) | 1.07 fold enrichment (6-mer frequency, TF over GST control) | 1 fold enrichment (6-mer frequency, TF over GST control) | 1.02 fold enrichment (6-mer frequency, TF over GST control)
23 | GCAAAC | 1.04 fold enrichment (6-mer frequency, TF over GST control) | 1.07 fold enrichment (6-mer frequency, TF over GST control) | 1.04 fold enrichment (6-mer frequency, TF over GST control) |  | 
24 | TGCGCC | 1.17 fold enrichment (6-mer frequency, TF over GST control) | 1.22 fold enrichment (6-mer frequency, TF over GST control) | 1.07 fold enrichment (6-mer frequency, TF over GST control) | 1.11 fold enrichment (6-mer frequency, TF over GST control) | 
25 | CCGCAG | 1.12 fold enrichment (6-mer frequency, TF over GST control) | 1.11 fold enrichment (6-mer frequency, TF over GST control) | 1.14 fold enrichment (6-mer frequency, TF over GST control) | 1.04 fold enrichment (6-mer frequency, TF over GST control) | 
26 | TCAAGC | 1.03 fold enrichment (6-mer frequency, TF over GST control) |  | 1.09 fold enrichment (6-mer frequency, TF over GST control) |  | 1.06 fold enrichment (6-mer frequency, TF over GST control)
27 | TGCAAG | 1.09 fold enrichment (6-mer frequency, TF over GST control) | 1 fold enrichment (6-mer frequency, TF over GST control) |  | 1.05 fold enrichment (6-mer frequency, TF over GST control) | 
28 | ATAGCC | 1.03 fold enrichment (6-mer frequency, TF over GST control) |  | 1.01 fold enrichment (6-mer frequency, TF over GST control) |  | 1.02 fold enrichment (6-mer frequency, TF over GST control)
29 | GCACAC | 1.02 fold enrichment (6-mer frequency, TF over GST control) |  |  |  | 
30 | GTAACC | 1.04 fold enrichment (6-mer frequency, TF over GST control) | 1.01 fold enrichment (6-mer frequency, TF over GST control) | 1.04 fold enrichment (6-mer frequency, TF over GST control) | 1.07 fold enrichment (6-mer frequency, TF over GST control) | 
31 | CGCACG | 1.1 fold enrichment (6-mer frequency, TF over GST control) |  | 1.02 fold enrichment (6-mer frequency, TF over GST control) | 1.02 fold enrichment (6-mer frequency, TF over GST control) | 
32 | GGTACA | 1.03 fold enrichment (6-mer frequency, TF over GST control) |  |  | 1 fold enrichment (6-mer frequency, TF over GST control) | 
33 | CCAAGC | 1.01 fold enrichment (6-mer frequency, TF over GST control) |  |  |  | 
34 | TCGTCC | 1.1 fold enrichment (6-mer frequency, TF over GST control) | 1.03 fold enrichment (6-mer frequency, TF over GST control) | 1.18 fold enrichment (6-mer frequency, TF over GST control) | 1.02 fold enrichment (6-mer frequency, TF over GST control) | 
35 | CGTTGT | 1.15 fold enrichment (6-mer frequency, TF over GST control) |  |  | 1.07 fold enrichment (6-mer frequency, TF over GST control) | 
36 | CGCCGG | 1.01 fold enrichment (6-mer frequency, TF over GST control) |  | 1.08 fold enrichment (6-mer frequency, TF over GST control) | 1.02 fold enrichment (6-mer frequency, TF over GST control) | 
